# Test results published in PubChem BioAssay (NCI).
# Compounds without any hit were thinned out: in the full panel of roughly 83,000, 20% have a hit.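 For each line, cells grew in 96-well plates with the test compound present at a single concentration for 48 hours.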 A number with no mark means an inactive call. Active and inactive are the calls of the source. How the source made its calls: active means growth percent below 10; inactive means the rest.
# Test system: T-47D breast
# Assay: NCI-60 one-dose screen, 48 h (100 = growth as untreated, 0 = no growth, -100 = all killed)
# Details: 10 µM unless noted
row,SMILES,growth
1,OCC1OC(n2ccc3c2ncn2ncnc32)C(O)C1O (centres undefined),10.9%
2,Nc1cc(N)ncn1,112%
3,CCC(/C=C\C(C)=O)CC,101%
4,Cc1[nH]c(=S)[nH]c(=O)c1C,115%
5,CC(C)Sc1ncnc2nc[nH]c12,100%
6,CC(C)N(CCCC#N)C(C)C,94.2%
7,C=C1C(=O)C2CCN1CC2,98%
8,CCC12OC(COc3ccccc3)CN1CCN2c1ccccc1 (centres undefined),90.4% [100 µM]
9,CCCCOC(=O)c1ccccc1O,107%
10,CC1CC(C)S(=O)(=O)C1 (centres undefined),109%
11,C=CC1=NC(C)(C)CC(C)O1 (centres undefined),92.2%
12,CN(C)c1ncnc2c1cnn2C,88.2%
13,COc1cc(OC)c(NC(=O)C(Sc2nc(C)cc(C)c2C#N)c2ccccc2)cc1Cl (centres undefined),95.9%
14,CC(=O)NCNC(C)=O,108%
15,CCCCNC(=O)c1ccc(OCC)cc1,96.1%
16,Nc1ccc(F)c(Cl)c1F,102%
17,C=C(OC(C)=O)c1ccccc1,89.5%
18,C/C=C/C1OCC(CC)C(CCC)O1 (centres undefined),107%
19,COc1ccc(C2CC(c3ccccc3)=Nc3ccccc3S2)cc1 (centres undefined),84.1%

row,SMILES,growth
1,Clc1cccc(Cl)c1C1CSc2ccccc2N=C1c1ccccc1 (centres undefined),65.4%
2,COC1CC(OC(=O)c2ccc([N+](=O)[O-])cc2)C(COC(=O)c2ccc([N+](=O)[O-])cc2)O1 (centres undefined),104%
3,CC(=O)NC(CCC(=O)c1ccccc1)C(=O)O (centres undefined),83.3%
4,ClCc1cccc2c(CCl)cccc12,4.84% (active)
5,CCCCCCCCCCCCCCCCCC(=O)NCCNC(=O)CCCCCCCCCCCCCCCCC,78.6%
6,O=C(CCCl)OCCOc1ccccc1,96%
7,O=C(O)CC1=CCCCC1,109%
8,c1cc(CNCCNCc2ccncc2)ccn1,91.4%
9,O=C1CSc2ccccc2N1,107%
10,CC(C)OCC(CCl)OC(=O)Nc1ccccc1 (centres undefined),100%
11,COCC(N)=O,98.4%
12,Nc1cc(F)ccc1[N+](=O)[O-],104%
13,CC(C)=CCC[C@@H](C)[C@H]1CC[C@@]2(C)C3=C(CC[C@]12C)[C@@]1(C)CC[C@H](O)C(C)(C)[C@@H]1CC3,92.8%
14,BrCc1cccc(C[P+](c2ccccc2)(c2ccccc2)c2ccccc2)c1,28.2%
15,COc1ccc(/C=N/NC(=O)COCC(=O)N/N=C/c2ccc(OC)cc2)cc1,104%
16,CCOC(=O)CSCCC#N,83.4%
17,Cc1cccc2ccccc12,109%
18,CCC(=O)C1C(=O)c2ccccc2C1=O,113%

# Test system: BT-549 breast
# Assay: as above
# Details: 10 µM unless noted
row,SMILES,growth
1,OCC1OC(n2ccc3c2ncn2ncnc32)C(O)C1O (centres undefined),23.3%
2,Nc1cc(N)ncn1,101%
3,CCC(/C=C\C(C)=O)CC,103%
4,Cc1[nH]c(=S)[nH]c(=O)c1C,99.7%
5,CC(C)Sc1ncnc2nc[nH]c12,121%
6,CC(C)N(CCCC#N)C(C)C,112%
7,C=C1C(=O)C2CCN1CC2,96.9%
8,CCC12OC(COc3ccccc3)CN1CCN2c1ccccc1 (centres undefined),105% [100 µM]
9,CCCCOC(=O)c1ccccc1O,109%
10,CC1CC(C)S(=O)(=O)C1 (centres undefined),103%
11,C=CC1=NC(C)(C)CC(C)O1 (centres undefined),109%
12,CN(C)c1ncnc2c1cnn2C,99.9%
13,COc1cc(OC)c(NC(=O)C(Sc2nc(C)cc(C)c2C#N)c2ccccc2)cc1Cl (centres undefined),81.7%
14,CC(=O)NCNC(C)=O,100%
15,CCCCNC(=O)c1ccc(OCC)cc1,99.9%
16,Nc1ccc(F)c(Cl)c1F,88.8%
17,C=C(OC(C)=O)c1ccccc1,107%
18,C/C=C/C1OCC(CC)C(CCC)O1 (centres undefined),108%
19,COc1ccc(C2CC(c3ccccc3)=Nc3ccccc3S2)cc1 (centres undefined),91.6%

row,SMILES,growth
1,Clc1cccc(Cl)c1C1CSc2ccccc2N=C1c1ccccc1 (centres undefined),42%
2,COC1CC(OC(=O)c2ccc([N+](=O)[O-])cc2)C(COC(=O)c2ccc([N+](=O)[O-])cc2)O1 (centres undefined),116%
3,CC(=O)NC(CCC(=O)c1ccccc1)C(=O)O (centres undefined),76.9%
4,ClCc1cccc2c(CCl)cccc12,-74% (active)
5,CCCCCCCCCCCCCCCCCC(=O)NCCNC(=O)CCCCCCCCCCCCCCCCC,105%
6,O=C(CCCl)OCCOc1ccccc1,116%
7,O=C(O)CC1=CCCCC1,96.1%
8,c1cc(CNCCNCc2ccncc2)ccn1,117%
9,O=C1CSc2ccccc2N1,117%
10,CC(C)OCC(CCl)OC(=O)Nc1ccccc1 (centres undefined),110%
11,COCC(N)=O,93.2%
12,Nc1cc(F)ccc1[N+](=O)[O-],103%
13,CC(C)=CCC[C@@H](C)[C@H]1CC[C@@]2(C)C3=C(CC[C@]12C)[C@@]1(C)CC[C@H](O)C(C)(C)[C@@H]1CC3,109%
14,BrCc1cccc(C[P+](c2ccccc2)(c2ccccc2)c2ccccc2)c1,93.1%
15,COc1ccc(/C=N/NC(=O)COCC(=O)N/N=C/c2ccc(OC)cc2)cc1,118%
16,CCOC(=O)CSCCC#N,87.2%
17,Cc1cccc2ccccc12,99.6%
18,CCC(=O)C1C(=O)c2ccccc2C1=O,103%
